dFosB act – activators of delta FosB homodimer, primary screen, biochemical, fluorescence polarization, TAMRA-CDK5 oligo, single point | Protein FosB (Mus musculus), P13346 | purified delta FosB; percent of positive-control signal above neutral wells | activation, % at 25 µM | 340,000 compounds, 0.99% hits;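 active = mean activation above about 17%, with every replicate also reaching it, limit read from the data, passing the limit was not always enough; inconclusive = only one of the two conditions met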
Target sequence (P13346 whole entry, looked up): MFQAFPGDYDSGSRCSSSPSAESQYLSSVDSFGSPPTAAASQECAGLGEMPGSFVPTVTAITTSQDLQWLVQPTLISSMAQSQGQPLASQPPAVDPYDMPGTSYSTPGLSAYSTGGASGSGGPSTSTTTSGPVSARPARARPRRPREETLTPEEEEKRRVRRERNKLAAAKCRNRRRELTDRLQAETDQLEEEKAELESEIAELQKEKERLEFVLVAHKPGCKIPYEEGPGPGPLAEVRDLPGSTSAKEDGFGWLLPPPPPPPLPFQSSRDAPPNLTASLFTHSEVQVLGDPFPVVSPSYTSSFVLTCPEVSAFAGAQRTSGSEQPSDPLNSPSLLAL
Efa HMGR inh – inhibitors of E. faecalis class II HMGR, primary screen, biochemical, Enterococcus faecalis; HMG-CoA reductase (Enterococcus faecalis, mvaE); purified E. faecalis HMGR, NADPH absorbance 340 nm kinetic; inhibition, % at 10 µM; 190,000 compounds, 0.41% hits;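 active = inhibition above a set limit, the median over all tested compounds plus 3 SD, cut at about 9.5% in these data; inconclusive = no clear call, values can overlap the other calls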;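 also: enzyme runs in reverse so mevalonate oxidation gives rising NADPH absorbance; 0% = complete reaction with DMSO and 100% = background rate lacking mevalonate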
14-3-3 Bad PPI – inhibitors of 14-3-3 zeta/Bad binding, primary screen, biochemical, TR-FRET, bovine 14-3-3 zeta. TR-FRET 14-3-3zeta/Dy647-pBad peptide displacement, 1 h. inhibition, % at 21.7 µM. 220,000 compounds, 0.71% hits. AID 781, 2007;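 active = inhibition above about 70%, limit read from the data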;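 also: 0% = full 14-3-3 plus peptide FRET controls and 100% = background without 14-3-3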
Target sequence (P63103 whole entry, looked up): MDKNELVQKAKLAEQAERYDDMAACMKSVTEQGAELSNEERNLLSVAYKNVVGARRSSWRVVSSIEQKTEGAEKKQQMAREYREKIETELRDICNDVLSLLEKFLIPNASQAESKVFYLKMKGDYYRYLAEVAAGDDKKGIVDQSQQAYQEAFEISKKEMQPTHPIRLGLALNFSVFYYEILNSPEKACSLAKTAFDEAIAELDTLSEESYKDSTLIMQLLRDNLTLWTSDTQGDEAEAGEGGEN
p47phox inh – p47phox/p22phox peptide binding inhibitors, primary screen, biochemical, uHTS, NADPH oxidase regulatory subunit; Neutrophil cytosol factor 1 (Homo sapiens), P14598; fluorescence polarization, 2 h; inhibition, % at 24.7 µM; 220,000 compounds, 0.53% hits; AID 1274, 2008;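 active = inhibition above about 30%, limit read from the data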;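 also: 0% = p47phox with labelled peptide and 100% = labelled peptide alone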
Active calls of the source: *; u = inconclusive; x = no result shown; + = active, no number; ! = not confirmed by another sample; [ ] = remark or other dose. A selection: hits, their analogues and other compounds. The true share with any hit is near 1.9%.

SMILES | dFosB act | Efa HMGR inh | 14-3-3 Bad PPI | p47phox inh
Cc1ccc(C(C(=O)NC(C)(C)C)N(Cc2cccs2)C(=O)c2ccc3c(c2)OCCO3)cc1 (stereo not drawn) | -9 | -4 | 1 | 52*
Cc1ccc(Cl)c(NC(=O)CN2CCNC(=O)C2)c1Cl | 1 | -9 | -3 | -9
O=C(CSc1nc2ccccc2c(=O)n1-c1ccccc1)N1CCCc2ccccc21 | -10 | -6 | 9 | -36
Cc1ccc(CNc2nc(N)c([N+](=O)[O-])c(NCc3ccccc3)n2)cc1 | 3 | -5 | 12 | -4
COc1cccc(CNC(=O)CCC(=O)n2ncc3cc(C)ccc32)c1OC | -4 | x | x | x
CN(C)C(=O)CCc1ccc2c3c([nH]c2c1)[C@]1(CCC2CCCC2)[C@@H](C(=O)N2CCOCC2)C[C@H](CC(=O)NCc2cccc(C(F)(F)F)c2)C(=O)N1CC3 | -13 | x | x | x
COc1cc(/C=C(/C#N)c2nc(-c3cc4ccccc4oc3=O)cs2)cc([N+](=O)[O-])c1O | x | x | 97* | -29
CCOC(=O)c1ccc2nc(C(F)(F)F)[nH]c(=O)c2c1 | -4 | -2 | 77* | -8
Cc1cccc([C@@H]2[C@@H]3C(=O)N(Cc4ccccc4)C(=O)[C@@H]3[C@]3(C)C(=O)N(c4cccc(F)c4)C(=O)N23)c1 | -12 | x | x | x
Cn1c(N/N=C2\CCCc3ccccc32)nc2c1c(=O)n(Cc1ccc(F)cc1)c(=O)n2C | 0 | -5 | 96* | 8
c1cncc(Nc2c3ccccc3nc3ccccc23)c1 | 30* | x | x | x
CC(C)CC(=O)Nc1ccc2ccccc2c1 | 2 | -4 | -10 | 91*!
O=P(O)(COc1ccccc1)COc1ccccc1 | -7 | 2 | 72* | -10
Cc1ccccc1-c1nc(CS(=O)(=O)CC(=O)NCCN2CCOCC2)c(C)o1 | -3 | 1 | -4 | 69*
COc1ccc(-c2ccc(=O)n(Cc3cc(=O)n4ccccc4n3)n2)cc1 | -1 | -2 | 5 | -14
Cc1ccc(-c2nn(-c3ccccc3)cc2/C=N/NC(=O)c2ccncc2)o1 | 26* | -1 | -12 | -16
O=C(NCC(=O)N(c1cnc2ccccc2c1)C(C(=O)NC1CCCC1)c1ccncc1)c1ccco1 (stereo not drawn) | -9 | 1 | -3 | -9
O=C1NCCCC2c3cc(O)c4ccccc4c3OC12N1CCCCC1 (stereo not drawn) | x | -7 | -11 | 30*
O=C(NC1CCCCC1)N(Cc1nc2ccccc2c(=O)[nH]1)C1CCCCC1 | -9 | 1 | 36 | -8
S=C(Nc1ccccc1Cl)N1CCCC1 | -3 | -4 | -13 | 2
Cc1ccc(/C=C2\SC(=S)N(CCC(=O)NNC(=O)c3cccnc3)C2=O)cc1 | -7 | -6 | 36 | -16
COc1ccc(NC(=O)c2ccc(-c3csc(C)n3)cc2)cc1 | 4 | x | x | x
CC(C)CCNc1ncnc2c1nnn2Cc1ccccc1Cl | -2 | 1 | 3 | -9
CNS(=O)(=O)c1ccc2nc(NC(=O)c3ccc(N4C(=O)CCC4=O)cc3)sc2c1 | -6 | 10* | -6 | -1
COc1ccc(N=N/C(C(C)=O)=C(/C)O)cc1 | 1 | x | -8 | -7
SMILES | dFosB act | Efa HMGR inh | 14-3-3 Bad PPI | p47phox inh
CCOC(=O)c1sc(NC(=O)c2ccc(Cl)s2)cc1C | -4 | -6 | 4 | -5
O=c1[nH]c2ccccc2n1CCCOc1ccccc1 | -7 | 0 | -6 | 3
O=C(NC1CCCCC1)N(Cc1nc2ccccc2c(=O)[nH]1)C1CCCC1 | -7 | 3 | x | 31*
CCc1nnc(NCC(=O)N2CCc3ccccc32)s1 | -13 | 2 | x | +
O=C(NCC1CCCO1)c1ccc(Cl)c(F)c1F (stereo not drawn) | 0 | 15* | -1 | -5
COc1ccccc1C1CCCN1Cc1nc(-c2ccc(C)s2)oc1C (stereo not drawn) | -2 | 12* | -6 | -55
OCCN(Cc1ccccc1)Cc1cccc(Cl)c1Cl | -3 | -4 | 88* | 0
CCOC(=O)c1nn(-c2ccc(C)cc2)c(=O)cc1OCC(=O)Nc1cc(C)ccc1OC | 0 | x | x | x
CCCNC(=O)Nc1nc(CC(=O)OCC)cs1 | -15 | -4 | -7 | 5
CC(=O)Nc1nc2nc(-c3ccccc3)cc(-c3ccccc3)n2n1 | -8 | -5 | 17 | 0
Nn1c(SCc2nc3ccccn3c2Br)nnc1-c1cccnc1 | 1 | -1 | -9 | 57*
COc1cc(OC)cc(C(=O)NNC(=O)Cc2ccc(OC)c(S(=O)(=O)N3CCOCC3)c2)c1 | -1 | 1 | 8 | -3
COc1ccccc1/C=N/N1C(=O)c2cccc3cccc(c23)C1=O | -6 | -4 | -1 | -63
CCCN1CCN(S(=O)(=O)c2cn(C)nc2C)CC1 | 0 | x | x | x
CCCCOC(=O)c1nc[nH]c1C(=O)OCCCC | 3 | 19* | -7 | -1
COCCNC(=O)c1onc(CSc2cc(C)ccc2C)c1C(=O)O | -3 | 3 | 78* | -5
O=C(Nc1cccnc1)c1cc(-c2ccc(Cl)c(Cl)c2)on1 | 76* | x | x | x
Nc1nc(NCc2ccccc2)nc(NCc2ccccc2)c1[N+](=O)[O-] | 6 | -5 | -4 | 9
O=C1C(=Cc2cccn2-c2ccc(O)cc2)C(=O)c2ccccc21 | 2 | -2 | 84*[fluorescence artefact?] | 27
CC1(NC(=O)NCc2ccco2)CCS(=O)(=O)C1 (stereo not drawn) | -8 | -3 | -9 | -10
O=C(COC(=O)c1n[nH]c(=O)c2ccccc12)NCc1ccccc1 | 9 | x | x | x
COc1cc(CN2CCC(C(=O)N3CCC(C)CC3)CC2)cc(Br)c1O | 1 | -4 | 79* | -5
Cc1ccccc1Nc1nnc(SCc2nc3ccccc3c(=O)[nH]2)s1 | x | 14* | -1 | -14
CCn1cc(CN2CCC(Oc3ccc(C(=O)N4CCCCC4)cc3)CC2)cn1 | -6 | x | x | x
O=C(N/N=C/c1ccccc1)c1cc(-c2ccc3c(c2)OCO3)n[nH]1 | 11 | -2 | 7 | -18
SMILES | dFosB act | Efa HMGR inh | 14-3-3 Bad PPI | p47phox inh
CCOC(=O)C1=C(C)NC(C)=C(C(=O)OCC)C1C(=O)OCC(=O)NC(C)c1ccccc1 (stereo not drawn) | -14 | x | x | x
COc1cc(-c2nnc(-c3ccccc3)o2)cc(OC)c1OC | -36 | -3 | 7 | 32*
CCOC(=O)Nc1ccc(S(=O)(=O)NCc2ccccc2)cc1 | 14 | x | -6 | 38*
Cc1ccc(/C=C/C(=O)NC(=S)Nc2ccccc2C(=O)NC2CCCCC2)cc1 | -10 | 3 | 3 | -1
COc1ccc(CNc2ncccc2[N+](=O)[O-])cc1 | 0 | x | x | x
CCOC(=O)C1C(=O)C(=O)N(C(C)C)C1C(=O)OCC (stereo not drawn) | 2 | x | x | x
CCOP(=O)(c1c(F)c(F)c(F)c(F)c1F)C(O)c1ccccc1 (stereo not drawn) | -2 | 1 | -5 | -5
Cc1cccc(C)c1NC(=O)Cn1c(=O)c2cccn2c2ccccc21 | 29* | x | x | x
CCOC(=O)c1cc(-c2cccc([N+](=O)[O-])c2)n[nH]1 | 3 | 2 | 81* | -4
O=C(Nc1ccc(O)cc1)C1CC=CCC1 (stereo not drawn) | -22 | 3 | x | 56*
COc1ccc(/C=C/C(=O)OCC(=O)N(C)c2c(N)n(Cc3ccccc3)c(=O)[nH]c2=O)cc1OC | 0 | x | x | x

Compound activity deposited in PubChem BioAssay by several laboratories.
